In the library only some 21% were active in any assay of this set; here they are far more common.
Pf growth 48h: Primary qHTS for delayed death inhibitors of the malarial parasite plastid, 48 hour incubation. Potency, µM (series often up to 28.7 µM), most hits filed as inhibitors. AID 504832, 2011. actives 5.9% (n = 310,000). P. falciparum luciferase growth in erythrocytes, 48 h
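Growth was read as firefly luciferase luminescence after a 48 h, 37 C, 5% CO2 exposure of compounds to reporter-bearing P. falciparum cultures (0.1% parasitemia, 2% hematocrit final) in Albumax-supplemented RPMI 1640.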
Pf growth 96h: Primary qHTS for delayed death inhibitors of the malarial parasite plastid, 96 hour incubation; P. falciparum luciferase reporter growth, 96 h; Potency, µM (series often up to 28.7 µM), usual class: inhibitors; actives 6.9% (n = 320,000)
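P. falciparum expressing integrated firefly luciferase grown in erythrocytes (2% hematocrit, 0.05% parasitemia final) with compounds for 96 hours at 37 C, 5% CO2. Growth inhibition read as loss of luminescence after adding luciferase detection reagent.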
Shiga toxin inh: A qHTS for Small Molecule Inhibitors of Shiga Toxin. actives 9.2% (n = 290,000). inhibition, % at 38.7 µM. AID 2315, 2010. Vero cells, Shiga toxin protein synthesis inhibition reporter; in the data active means inhibition mostly above about 28%, no sharp cut-off; inactive means mostly below about 43%
CHX counter: Cycloheximide Counterscreen for Small Molecule Inhibitors of Shiga Toxin; cell reporter, cycloheximide protein synthesis inhibition counterscreen; max response, %; actives 12% (n = 300,000); in the data active means max response mostly above about 13%, no sharp cut-off; inactive means mostly below about 14%; further: read at 38.3 µM for the half of the compounds with a filed dose
Each line names hits and unclear results; the compound was inactive in the other large screens. Unless noted, the call rests on the fitted dose curve; in most records, active means well fitted inhibition curve with a large enough effect; inconclusive means small, poorly fitted or top-dose-only effect, or another doubt; inactive means no such curve, though single readings can be large or run the other way.

O=C(c1ccco1)N1CCN(CC(=O)N2c3ccccc3CCc3ccccc32)CC1	Pf growth 48h inconclusive, Pf growth 96h 10.4µM
CCOc1ncccc1C(=O)Nc1ccc(C)c(S(=O)(=O)N2CCCCCC2)c1	Pf growth 48h 13µM, Pf growth 96h inconclusive (no result: Shiga toxin inh, CHX counter)
COCCCNC(=S)N1CCN(c2ccc([N+](=O)[O-])cc2)CC1	Pf growth 48h 6.6µM
O=C(CSC1=NCCS1)Nc1nc2c(s1)CCCC2	Pf growth 96h inconclusive, Shiga toxin inh 99.2, CHX counter 38.7
CCOc1ccc(C(=O)C(C)OC(=O)Cn2[nH]c(=O)c3ccccc3c2=O)cc1 (configuration not stated)	none
Cc1ccc(C(=O)N2CCN(c3ccc([N+](=O)[O-])cc3)CC2)o1	none
COc1cccc(-c2nnn(CC(=O)NC3CCCC3)n2)c1OC	Pf growth 96h 9.28µM
O=C(CN1CCCc2ccccc21)NCc1ccccc1Cl	none
CCCc1cc(=O)n2nc(N3CCC(C(=O)NCc4ccco4)CC3)sc2n1	none
O=c1c(Cl)c(NCc2ccc(F)cc2)cnn1C12CC3CC(CC(C3)C1)C2	Pf growth 48h 13.1µM
CC1CCN(c2c(NCC3CCC(C(=O)NCCc4ccc(Cl)cc4)CC3)c(=O)c2=O)CC1 (configuration not stated)	Pf growth 48h inconclusive, Pf growth 96h inconclusive
CC(C)(C)C(=O)c1cn(CC(=O)NCc2ccc3c(c2)OCO3)c2ccccc12	Pf growth 96h inconclusive (no result: Pf growth 48h)
Cc1occc1C(=O)NNC(=O)c1ccc(F)cc1	Pf growth 96h inconclusive
CCn1cc(C(=O)NCc2ccc3c(c2)OCO3)c(=O)c2cc(F)c(N3CCN(C(=O)c4ccco4)CC3)cc21	Pf growth 48h 8.3µM (no result: Pf growth 96h)
CC(=O)c1ccc(NCC(=O)N2CCN(c3ccccc3)CC2)cc1	Pf growth 96h inconclusive (no result: Pf growth 48h)
O=C(Nc1nccs1)c1ccc(Br)s1	Shiga toxin inh 60, CHX counter 54
COCCCN=C1NN=C(c2cc(C)n(-c3ccccc3)c2C)CS1	Pf growth 48h 10µM, Pf growth 96h 8.3µM, Shiga toxin inh 62, CHX counter 34
C#CCOCCOCCOCCNc1nc(N2CCN(C(=O)[C@H](Cc3cc4ccccc4[nH]3)n3cc([C@@H](N)C(C)CC)nn3)CC2)nc(N2CCN(C(=O)[C@H](Cc3cc4ccccc4[nH]3)n3cc([C@@H](N)CC(C)C)nn3)CC2)n1 (some centres not stated)	Pf growth 48h 11.7µM, Pf growth 96h inconclusive
COc1cc(/C=N/Nc2ccc(Cl)c(C(=O)O)c2)ccc1OC(=O)c1ccccc1F	Shiga toxin inh 70, CHX counter 29
CN(C)/C=C/C(=O)c1ccc(Cl)c([N+](=O)[O-])c1	CHX counter 21
Cc1ccc(CNc2cnn(C34CC5CC(CC(C5)C3)C4)c(=O)c2Cl)cc1	Pf growth 96h inconclusive
Cc1ccc(C(=O)N2CCOCC2)cc1S(=O)(=O)N1CCCC1	none
Clc1cnc(N/N=C/c2ccncc2)c(Cl)c1	Shiga toxin inh 48.6, CHX counter 15.6
N#C/C(=C/c1cn(-c2ccccc2)nc1-c1cccc(S(=O)(=O)N2CCCC2)c1)C(=O)NCc1ccco1	Pf growth 48h 10µM, Pf growth 96h 10µM, Shiga toxin inh 34
CCOC(=O)C1=C(N)n2c(s/c(=C/c3ccco3)c2=O)=C(C(=O)OC)C1c1ccco1 (configuration not stated)	Pf growth 48h 13µM, Pf growth 96h inconclusive
CCO[C@H]1OC(C(=O)N2CCCCCCC2)=C[C@@H](c2csc3ccccc23)[C@@H]1CCCO	Pf growth 96h inconclusive
CC(C)CN(C(=O)COC(=O)c1nc(Cl)ccc1Cl)c1c(N)n(Cc2ccccc2)c(=O)[nH]c1=O	none
Cc1ccc(C(=O)Nc2nccs2)s1	Shiga toxin inh 92, CHX counter 59
Cc1cc(-c2nnc(CCC(=O)N3CCN(Cc4cccnc4)CC3)o2)c(C)o1	Pf growth 96h inconclusive
CCCCN(C(=O)CSc1nnnn1C)C1CCS(=O)(=O)C1 (configuration not stated)	none (no result: Shiga toxin inh, CHX counter)
COc1ccc(C)cc1NC(=O)C1CCCN(S(=O)(=O)c2ccc3c(c2)CCCN3C(C)=O)C1 (configuration not stated)	Pf growth 48h inconclusive, Pf growth 96h inconclusive
CCn1cc(C(=O)NCCCN2CC(C)CC(C)C2)c(=O)c2cc(S(=O)(=O)N(C)C3CCCCC3)ccc21 (configuration not stated)	Pf growth 48h inconclusive
COc1ccc(Cl)cc1NC(=S)NNC(=O)c1cccnc1	Pf growth 48h inconclusive, Pf growth 96h inconclusive
N=c1c2cn[nH]c2nc(SCC(=O)c2ccc(Br)cc2)n1-c1ccc(Br)cc1	Pf growth 96h 7.38µM
NC(=O)c1ccc(-n2nc(C(F)(F)F)c3c2CCCC3)cc1	CHX counter 19
CCn1cnc2cc(NCc3ccc(C)cc3)ccc21	Shiga toxin inh 90, CHX counter 60
COc1cccc(-c2cc(C(=O)NCc3cccs3)no2)c1	Pf growth 96h inconclusive, Shiga toxin inh 104, CHX counter 61
Cc1ccccc1N=Nc1ccc(N=Nc2c(O)ccc3ccccc23)c(C)c1	none (no result: Shiga toxin inh, CHX counter)
COC(=O)c1ccccc1NC(=O)Nc1cc(C)ccn1	Pf growth 96h inconclusive
COc1ccccc1OCC(=O)Nc1cc(C)ccc1NC(=O)c1ccco1	Pf growth 48h inconclusive, Pf growth 96h 10µM
Cc1ccccc1OCC(=O)Nc1ccccc1N1CCOCC1	Pf growth 48h inconclusive, Pf growth 96h inconclusive
CCc1ccc(-c2nc3ccc(Br)cc3c(C(=O)O)c2C)s1	none
CC(C)(C)NC(=O)C(c1ccncc1)N(C(=O)Cn1nnc(-c2ccc(F)cc2)n1)c1ccc(F)cc1 (configuration not stated)	Pf growth 48h 2.62µM
CCN1CCN(CC(=O)Nc2c(OC)cccc2OC)CC1	none (no result: Pf growth 48h)
Cc1ccc(C)c(N2CCN(C(=O)c3ccc4nc(N5CCOCC5)sc4c3)CC2)c1	Pf growth 48h inconclusive
CCCCc1nc2ccccc2c(N)c1CCC (tested in a mixture with another compound)	Pf growth 48h 9.3µM, Pf growth 96h inconclusive
Cc1ccc(N(CC(=O)Nc2ccccc2-c2ccccc2)S(=O)(=O)c2ccccc2)c(C)c1	Pf growth 48h 11.7µM, Pf growth 96h inconclusive
NS(=O)(=O)c1ccc(NC(=O)C2CCCO2)cc1 (configuration not stated)	none (no result: Pf growth 96h)
COc1ccc2cc(CCNC(=O)c3cccc([N+](=O)[O-])c3)c(=O)[nH]c2c1	Pf growth 48h 5.2µM, Pf growth 96h inconclusive
CCOC(=O)c1cc2c(=O)n3ccccc3nc2n(Cc2ccco2)c1=NC(=O)c1ccccc1OC	Pf growth 48h inconclusive, Pf growth 96h inconclusive
O=C(CCl)N1CCN(S(=O)(=O)c2ccc3c(c2)CCC3)CC1	Pf growth 48h 2.3µM, Pf growth 96h inconclusive (no result: Shiga toxin inh, CHX counter)
CCOc1ccc(C2CC(=O)NC2=O)cc1 (configuration not stated)	none
COCCn1c(C)cc(C(=O)COC(=O)c2ccc3ncsc3c2)c1C	Pf growth 96h inconclusive, Shiga toxin inh 109.8, CHX counter 23.9
CCOc1ccc(/C=N/NC(=O)c2ccc(F)cc2)cc1CN1CC2CC(C1)c1cccc(=O)n1C2 (configuration not stated)	Pf growth 48h 5.2µM (no result: Shiga toxin inh, CHX counter)
Cc1cn(CCC(=O)Nc2ccccc2N2CCOCC2)c2ccccc12	Pf growth 96h inconclusive, Shiga toxin inh 75, CHX counter 50
NC(=O)c1c(NC(=O)c2ccccc2Cl)sc2c1CCC2	Pf growth 96h inconclusive, Shiga toxin inh 51, CHX counter 38
COc1ccccc1/C=C/CN1CCC(Oc2cc(C(=O)NC3CC3)ccc2OC)CC1	Pf growth 48h 9.28µM
Cc1ccc(C(=O)N2CCCC(c3nc4c(nnn4Cc4ccccc4)c(=O)[nH]3)C2)cc1 (configuration not stated)	Pf growth 48h 10µM (no result: Pf growth 96h)
COC(=O)C1CC23C=CCN4CCC5(c6ccccc6NC15C2C)C43 (configuration not stated)	Pf growth 48h 1.47µM

Compound activity as filed in PubChem BioAssay.
